# Unmarked numbers belong to inactive results. For part of these data: Entries with a potency or affinity are not part of this list. Activity calls are given as the source filed them. Unless noted, how the calls were made is not given here.
# Experiments:
# [1] = antimalarial activity against Dd2 strain (AID 2302;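 active means growth inhibition above 50% at the single 2 µM test dose, taken to imply half-maximal potency below 2 µM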;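 further: 0% = DMSO untreated growth and 100% = chloroquine plus artemisinin killed control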); details: P. falciparum Dd2 in RBCs, LDH growth readout, 72 h; at 2 µM; active compounds read high
# [2] = HepG2 cytotoxicity, primary screen, cytotoxicity control for P. falciparum antimalarial project, cell-based, ATP luminescence (AID 2303;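 active means inhibition above 50%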;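 further: 0% = DMSO wells and 100% = digitonin-killed cells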); details: HepG2 viability, 24-48 h, at 10 µM, active compounds read high
# [3] = target: L-lactate dehydrogenase (Plasmodium falciparum (isolate CDC / Honduras)) (UniProt Q27743); assay: PfLDH activity inhibition – cell lysate, 3D7 strain, counter-screen for P. falciparum growth inhibition project (AID 2304);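 further: 0% = vehicle and 100% = reference inhibitor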; details: P. falciparum 3D7 crude extract, LDH APAD/NBT absorbance; at 2 µM; active compounds read high
# Chain of L-lactate dehydrogenase (Plasmodium falciparum (isolate CDC / Honduras)) (Q27743 whole entry, looked up): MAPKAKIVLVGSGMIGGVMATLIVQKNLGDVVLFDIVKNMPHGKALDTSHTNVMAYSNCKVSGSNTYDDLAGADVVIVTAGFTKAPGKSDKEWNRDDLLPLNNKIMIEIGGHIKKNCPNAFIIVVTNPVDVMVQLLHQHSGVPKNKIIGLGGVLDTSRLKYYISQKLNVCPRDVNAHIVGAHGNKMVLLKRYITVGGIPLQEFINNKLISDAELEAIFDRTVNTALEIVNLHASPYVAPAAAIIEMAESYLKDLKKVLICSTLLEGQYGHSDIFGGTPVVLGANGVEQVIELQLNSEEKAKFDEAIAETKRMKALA
# [4] = inhibition of 3D7 malaria parasite growth – strain 3D7 (AID 2306);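 further: 0% = DMSO wells and 100% = chloroquine plus artemisinin control wells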; details: P. falciparum 3D7 erythrocytic growth, LDH absorbance, 72 h; at 2 µM; active compounds read high
# [5] = target: Calcium-dependent protein kinase 1 (Plasmodium falciparum (isolate 3D7)) (UniProt P62344); assay: PfCDPK1 kinase inhibitors, biochemical, TCAMS library (AID 1159585; cut-off not given, nearly all actives have IC50 up to about 0.98 µM;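 further: inhibitors leave more ATP so luminescence rises with inhibition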); details: recombinant PfCDPK1, Kinase-Glo ATP depletion luminescence
# Chain of Calcium-dependent protein kinase 1 (Plasmodium falciparum (isolate 3D7)) (P62344 whole entry, looked up): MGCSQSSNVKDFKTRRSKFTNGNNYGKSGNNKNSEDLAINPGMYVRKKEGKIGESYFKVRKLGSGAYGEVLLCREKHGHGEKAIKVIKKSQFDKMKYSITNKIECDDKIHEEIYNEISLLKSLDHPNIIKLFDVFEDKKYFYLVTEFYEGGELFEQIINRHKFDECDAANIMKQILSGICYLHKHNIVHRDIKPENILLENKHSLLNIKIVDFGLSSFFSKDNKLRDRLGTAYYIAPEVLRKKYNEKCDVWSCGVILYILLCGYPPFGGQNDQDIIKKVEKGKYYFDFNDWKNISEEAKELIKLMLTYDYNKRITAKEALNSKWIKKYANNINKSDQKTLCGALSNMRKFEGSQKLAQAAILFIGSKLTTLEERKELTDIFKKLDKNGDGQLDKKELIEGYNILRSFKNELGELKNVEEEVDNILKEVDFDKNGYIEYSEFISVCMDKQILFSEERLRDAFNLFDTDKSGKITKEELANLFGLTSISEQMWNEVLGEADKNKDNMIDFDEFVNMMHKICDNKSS
# [6] = target: Plasmodium falciparum protein kinase 6 (PK6, PF3D7_1337100) (UniProt Q8IDW1); assay: PfPK6 kinase inhibitors, biochemical, TCAMS library (AID 1159586); details: recombinant PfPK6, Kinase-Glo ATP depletion luminescence
# Chain of Plasmodium falciparum protein kinase 6 (PK6, PF3D7_1337100) (Q8IDW1 1-305): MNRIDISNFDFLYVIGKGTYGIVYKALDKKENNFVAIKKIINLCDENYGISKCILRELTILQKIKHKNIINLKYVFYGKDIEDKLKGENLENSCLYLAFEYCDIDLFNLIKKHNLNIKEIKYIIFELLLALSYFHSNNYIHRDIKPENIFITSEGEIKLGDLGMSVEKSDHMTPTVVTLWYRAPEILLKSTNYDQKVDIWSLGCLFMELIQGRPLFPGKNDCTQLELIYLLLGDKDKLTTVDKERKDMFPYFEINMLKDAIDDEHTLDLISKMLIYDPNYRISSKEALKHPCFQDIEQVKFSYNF
# [7] = target: Protein kinase 7 (PK7), Plasmodium falciparum 3D7 (PF3D7_0213400) (UniProt Q7YTF7); assay: inhibition of Plasmodium PK7 catalytic activity – biochemical, TCAMS antimalarial set, Kinase-Glo luminescence (AID 1159587); details: recombinant PfPK7, Kinase-Glo ATP depletion luminescence
# Chain of Protein kinase 7 (PK7), Plasmodium falciparum 3D7 (PF3D7_0213400) (Q7YTF7 1-343): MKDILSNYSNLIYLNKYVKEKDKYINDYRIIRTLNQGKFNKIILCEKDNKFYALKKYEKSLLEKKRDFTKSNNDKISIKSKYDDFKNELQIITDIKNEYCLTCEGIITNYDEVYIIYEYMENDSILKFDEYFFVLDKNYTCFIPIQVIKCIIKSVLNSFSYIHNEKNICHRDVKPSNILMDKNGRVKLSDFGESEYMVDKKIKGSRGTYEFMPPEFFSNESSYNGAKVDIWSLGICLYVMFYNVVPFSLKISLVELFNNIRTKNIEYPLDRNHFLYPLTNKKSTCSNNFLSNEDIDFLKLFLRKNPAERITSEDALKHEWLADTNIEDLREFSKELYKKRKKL
# [8] = target: Calcium-dependent protein kinase 4 (Plasmodium falciparum (isolate 3D7)) (UniProt Q8IBS5); assay: PfCDPK4 kinase inhibitors, biochemical, TCAMS library (AID 1159588; cut-off not given, nearly all actives have IC50 up to about 0.91 µM); details: recombinant PfCDPK4, Kinase-Glo ATP depletion luminescence
# Chain of Calcium-dependent protein kinase 4 (Plasmodium falciparum (isolate 3D7)) (Q8IBS5 whole entry, looked up): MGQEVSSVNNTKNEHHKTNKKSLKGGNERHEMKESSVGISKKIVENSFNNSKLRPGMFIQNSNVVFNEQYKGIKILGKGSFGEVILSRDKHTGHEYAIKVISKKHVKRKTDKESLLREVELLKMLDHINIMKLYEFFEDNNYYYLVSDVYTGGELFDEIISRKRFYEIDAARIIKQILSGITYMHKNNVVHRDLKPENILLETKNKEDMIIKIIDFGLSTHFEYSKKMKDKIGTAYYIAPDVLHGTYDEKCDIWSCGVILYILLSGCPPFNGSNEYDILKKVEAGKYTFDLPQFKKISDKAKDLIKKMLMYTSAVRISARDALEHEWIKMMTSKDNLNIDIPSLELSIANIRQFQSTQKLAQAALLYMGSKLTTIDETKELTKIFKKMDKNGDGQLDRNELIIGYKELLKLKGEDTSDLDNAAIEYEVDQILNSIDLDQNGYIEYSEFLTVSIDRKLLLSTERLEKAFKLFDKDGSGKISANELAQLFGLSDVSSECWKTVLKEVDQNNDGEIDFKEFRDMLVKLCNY
Compound,growth inhibition [1],inhibition [2],inhibition [3],growth inhibition [4],outcome [5],outcome [6],outcome [7],outcome [8]
CCC[C@@H](/C=N/N(C)C(=O)OC(C)(C)C)NC(=O)[C@H](CC(C)C)NC(=O)c1cc2cccc(OC)c2o1,61% (active),5%,6%,88% (active),inactive,inactive,inactive,inactive
CN(C)CCOc1ccc(N2CCN(CCCCNC(=O)c3ccc(NC(=O)c4ccc(Cl)cc4)cc3)CC2)cc1,98% (active),13%,0%,99% (active),inactive,inactive,inactive,inactive
Cc1cc(C2CCN(CCCCNC(=O)c3ccc(NC(=O)c4ccc(Cl)cc4)cc3)CC2)c(C)cc1OCc1nccn1C,98% (active),18%,-2%,100% (active),inactive,inactive,inactive,inactive
CC(C)(C)COC(=O)c1ccc(NC(=O)N[C@@H](Cc2ccc(O)cc2)C(=O)NC2CCN(Cc3ccc(O)cc3)C2)cc1 (stereo partly drawn),21%,3%,-1%,94% (active),inactive,inactive,inactive,inactive
Clc1ccc(Nc2nc3ccc(Cl)cc3nc2Nc2ccc(Cl)cc2)cc1,99% (active),79% (active),3%,99% (active),inactive,inactive,inactive,inactive
CCNc1cc(C(=O)N[C@@H](Cc2ccco2)[C@H](O)CNC2CCCCC2)cc(N2CCCCS2(=O)=O)c1,57% (active),14%,3%,91% (active),inactive,inactive,inactive,inactive
O=C(Nc1ccc(Cn2ncc(N3CCCNCC3)c(Cl)c2=O)cc1)Nc1ccc(F)cc1[N+](=O)[O-],-3%,11%,-4%,90% (active),inactive,inactive,inactive,inactive
CCOc1ccc(C(C)NC(=O)c2ccc(OC)c(Br)c2)cc1OCC (stereo not drawn),100% (active),9%,2%,100% (active),inactive,inactive,inactive,inactive
Cc1cc(N[C@@H](CC(C)C)C(=O)NCc2cccs2)nc(Nc2ccccc2)n1,57% (active),18%,1%,100% (active),inactive,inactive,inactive,inactive
O=C(/C=C/c1ccc(Cl)c(Cl)c1)N1CCN(C(=O)Nc2cccc(C(F)(F)F)c2)CC1,100% (active),53% (active),4%,99% (active),inactive,inactive,inactive,inactive
COc1ccc2nccc([C@@H](O)CN3CCC(NC(=O)/C=C/c4ccc(F)c5ccccc45)CC3)c2c1,75% (active),37%,0%,100% (active),inactive,inactive,inactive,inactive
Cc1cc(NC(c2ccc(Cl)cc2)c2ccc3cccnc3c2O)no1 (stereo not drawn),26%,50% (active),5%,88% (active),inactive,inactive,inactive,inactive
Cc1[nH]c(C)c(-c2ccc(C(=O)c3ccc(Cl)cc3)cc2)c(=O)c1Br,95% (active),10%,4%,97% (active),inactive,inactive,inactive,inactive
COc1ccc(CNCc2ccc(F)cc2)cc1-c1ccc(S(=O)(=O)NCCN2CCCC2)c(C)c1,56% (active),55% (active),-2%,98% (active),inactive,inactive,inactive,inactive
COc1ccccc1Nc1nc(C)cc(NCc2ccc(-c3c(C)noc3C)cc2)n1,13%,12%,-6%,98% (active),inactive,inactive,inactive,inactive
CN1CCN(CCCN(Cc2cccc(-c3cccc(CNCc4ccc5c(c4)OCO5)c3)c2)C(=O)CCC2CCCC2)CC1,80% (active),85% (active),1%,98% (active),inactive,inactive,inactive,inactive
O=c1[nH]c2ccc(Nc3nccc(NCCc4ccccc4)n3)cc2[nH]1,6%,-1%,3%,101% (active),inactive,inactive,inactive,inactive
COc1cc2ncnc(NCCc3ccccc3Cl)c2cc1OC,11%,0%,3%,88% (active),inactive,inactive,inactive,inactive

Compound,growth inhibition [1],inhibition [2],inhibition [3],growth inhibition [4],outcome [5],outcome [6],outcome [7],outcome [8]
COc1cc2c(cc1OCCN1CCC(N3CCCC3)CC1)N(C(=O)/C=C/c1ccccc1Cl)CC2,68% (active),38%,-7%,100% (active),inactive,inactive,inactive,inactive
COc1ccc(-c2ccc(S(=O)(=O)Nc3cc4c(cc3OC(C)C)CCNCC4)cc2)cc1,-1%,16%,3%,86% (active),inactive,inactive,inactive,inactive
c1ccc2c(c1)ncn2-c1ccnc(Nc2ccncc2)n1,80% (active),0%,-3%,89% (active),inactive,inactive,inactive,inactive
CCC(Cc1cnc2nc(N)nc(N)c2n1)c1ccc(C(=O)N[C@@H](CCC(=O)O)C(=O)O)cc1 (stereo partly drawn),98% (active),64% (active),-2%,93% (active),inactive,inactive,inactive,inactive
O=C(Nc1ccc2ccccc2c1)N(CCCn1ccnc1)Cc1csc(-c2ccc(CNCc3ccccc3)cc2)n1,53% (active),10%,0%,99% (active),inactive,inactive,inactive,inactive
Cc1cccc2[nH]c(-c3ccc(-c4ccc(CNCCNC(=O)c5ccnn5C)cc4)s3)nc12,97% (active),20%,-1%,101% (active),inactive,inactive,inactive,inactive
O=C(Nc1ccc(C(F)(F)F)cc1)c1ccc(S(=O)(=O)NC2CCN(CC3CCCCC3)CC2)cc1,20%,30%,1%,101% (active),inactive,inactive,inactive,inactive
O=C(Cn1c(CCc2cccc(F)c2F)nc(=O)c2ccccc21)N(CCCN1CCCC1)Cc1ccc(-c2ccc(C(F)(F)F)cc2)cc1,80% (active),54% (active),4%,101% (active),inactive,inactive,inactive,inactive
O=c1cc(NCCCCNCc2cccc(C(F)(F)F)c2)[nH]c2ccccc12,34%,13%,-1%,94% (active),inactive,inactive,inactive,inactive
CC1CCCN(C(=O)c2cc(-c3ccccn3)nc3c(Cl)cccc23)C1 (stereo not drawn),9%,2%,-5%,86% (active),inactive,inactive,inactive,inactive
CC(C)CCn1c(Sc2ccc(C#N)c([N+](=O)[O-])c2)nnc1-c1ccc(N(C)C)cc1,96% (active),11%,3%,97% (active),inactive,inactive,inactive,inactive
CC(C)Nc1nc(NCCc2cnc[nH]2)nc(NCc2ccc(Cl)c(Cl)c2)n1,-1%,-3%,7%,88% (active),inactive,inactive,inactive,inactive
COc1ccc(NC(=O)/C=C/c2ccccc2Cl)cc1OCCN1CCC(N2CCCC2)CC1,23%,22%,-1%,102% (active),inactive,inactive,inactive,inactive
C=CCc1cccc(C)c1OCCCON1C(N)=NC(N)=NC1(C)C,95% (active),65% (active),-8%,94% (active),inactive,inactive,inactive,inactive
Cc1ccc(NC(=O)c2ccc(CN3CCCN(Cc4cccc(O)c4)CC3)cc2)cc1C,25%,33%,4%,98% (active),inactive,inactive,inactive,inactive
CC(C)(C)c1nn(-c2ccccc2)c2[nH]c(=O)c(CNC3CCCCC3)cc12,76% (active),6%,3%,83% (active),inactive,inactive,inactive,inactive
O=C(Nc1ccc(Cl)cc1F)N[C@H]1CCN(CCCCCNC(=O)[C@@H]2C[C@H]2c2ccc(Cl)c(Cl)c2)C1,-3%,29%,3%,87% (active),inactive,inactive,inactive,inactive
Cc1c(Cn2ncc(N3C[C@@H](C)N[C@@H](C)C3)c(Cl)c2=O)cccc1NC(=O)Nc1ccc(-c2ccccc2)cc1,35%,97% (active),-6%,97% (active),inactive,inactive,inactive,inactive
